What all share (set-up): species or system human, MV4-11 + K-562 + COLO205 + SK-N-BE2 + OVCAR-8
One assay concerns CDK10. To be noted: read-out: apparent Kd; compound concentrations: 100 nM and 1000 nM (sheet 'Samples'), CATDS: 0.11960358808183499; n = 1.
The test system of another assay is GSK3A. To be noted: read-out: apparent Kd, n = 1.
The next assay concerns GSK3B. The settings on record: read-out: apparent Kd; compound concentrations: 100 nM and 1000 nM (sheet 'Samples'), CATDS: 0.208029225896153; n = 1.
A further assay has as its system HSPE1. The settings on record: read-out: apparent Kd; compound concentrations: 100 nM and 1000 nM (sheet 'Samples'), CATDS: 0.54374623342004202; n = 1.
The next assay has as its system ICK. The settings on record: read-out: apparent Kd, n = 1.
For a further assay, the system named is PKM. To be noted: read-out: apparent Kd; compound concentrations: 100 nM and 1000 nM (sheet 'Samples'), CATDS: 0.11750793600078301; n = 1.
A further assay has as its system CDK16. To be noted: read-out: apparent Kd, n = 1.
For the next assay, the system named is CLK4. To be noted: read-out: apparent Kd; compound concentrations:100 nM and 1000 nM (sheet 'Samples'); n = 1.
In the next assay the test system is CSNK2A1;CSNK2A3. To be noted: read-out: apparent Kd; compound concentrations:100 nM and 1000 nM (sheet 'Samples'); n = 1.
In another assay the test system is CSNK2A2. To be noted: read-out: apparent Kd; compound concentrations:100 nM and 1000 nM (sheet 'Samples'); n = 1.
Another assay has as its system MELK. To be noted: read-out: apparent Kd; compound concentrations:100 nM and 1000 nM (sheet 'Samples'); n = 1.
The subject of the next assay is MYLK3. To be noted: read-out: apparent Kd; compound concentrations:100 nM and 1000 nM (sheet 'Samples'); n = 1.
The subject of the next assay is NUAK1. The settings on record: read-out: apparent Kd, n = 1.
Another assay relates to PRKAG1. To be noted: read-out: apparent Kd; compound concentrations:100 nM and 1000 nM (sheet 'Samples'); n = 1.
Another assay has as its system CDK2. The settings on record: read-out: apparent Kd, n = 1.
For another assay, the system named is NUAK2. To be noted: read-out: apparent Kd; compound concentrations: 100 nM and 1000 nM (sheet 'Samples'), CATDS: 0.14838950263404099; n = 1.
The subject of a further assay is STK3. The settings on record: read-out: apparent Kd; compound concentrations: 100 nM and 1000 nM (sheet 'Samples'), CATDS: 0.13207546439769999; n = 1.
In a further assay the test system is STK4. The settings on record: read-out: apparent Kd; compound concentrations: 100 nM and 1000 nM (sheet 'Samples'), CATDS: 0.136772712102746; n = 1.
Another assay deals with CDC42. The settings on record: read-out: apparent Kd, n = 1.
The test system of the next assay is MDN1. The settings on record: read-out: apparent Kd; compound concentrations: 100 nM and 1000 nM (sheet 'Samples'), CATDS: 0.33246338126543201; n = 1.
The test system of a further assay is RIOK2. To be noted: read-out: apparent Kd; compound concentrations: 100 nM and 1000 nM (sheet 'Samples'), CATDS: 0.36068630579871103; n = 1.
Another assay concerns CDK17. To be noted: read-out: apparent Kd, n = 1.
A further assay deals with CDK6. The settings on record: read-out: apparent Kd; compound concentrations:100 nM and 1000 nM (sheet 'Samples'); n = 1.
In a further assay the test system is NNT. The settings on record: read-out: apparent Kd; compound concentrations:100 nM and 1000 nM (sheet 'Samples'); n = 1.
The test system of another assay is T1, DJA1.
T1 construct: gene DNAJA1
To be noted: read-out: apparent Kd; compound concentrations:100 nM and 1000 nM (sheet 'Samples'); n = 1.

The subject of the next assay is PRKCQ. The settings on record: read-out: apparent Kd; compound concentrations:100 nM and 1000 nM (sheet 'Samples'); n = 1.
Another assay deals with FLT3. To be noted: read-out: apparent Kd; compound concentrations:100 nM and 1000 nM (sheet 'Samples'); n = 1.
A further assay relates to LIMK2. The settings on record: read-out: apparent Kd; compound concentrations:100 nM and 1000 nM (sheet 'Samples'); n = 1.
Where [1] appears, read: compound concentrations:100 nM and 1000 nM (sheet 'Samples').

Results on 8 compounds are retold here after publication PMC11062922 (Nature Chemical Biology, 2023).

Read-outs that look alike come from different tables or passages of the source.

As to `Cn1cc(C2=C(c3cccnc3)C(=O)NC2=O)c2ccccc21` [RO0317886-000], the potency estimated from few doses was 1.08 µM in the assay on CDK10; 0.213 µM in the assay with GSK3A (compound concentrations: 100 nM and 1000 nM (sheet 'Samples'), CATDS: 0.212149107920546); 0.222 µM in the assay on GSK3B; 0.0393 µM in the assay with HSPE1; 0.825 µM in the assay with ICK (compound concentrations: 100 nM and 1000 nM (sheet 'Samples'), CATDS: 0.128713258557627); 1.16 µM in the assay with PKM.

For `NS(=O)(=O)c1ccc(N/N=C2\C(=O)Nc3ccc(C(=O)NCCc4c[nH]cn4)cc32)cc1` [GW300660X], the potency estimated from few doses in the assay with CDK16 (setting [1]) was 1.01 µM; with CLK4, 1.23 µM; in the assay with CSNK2A1;CSNK2A3, 2.31 µM; in the assay on CSNK2A2 it was 1.97 µM; in the assay with GSK3A (setting [1]), 1.22 µM; in the assay with MELK, 2.18 µM. The potency estimated from few doses in the assay on MYLK3 was 0.735 µM; in the assay with NUAK1 (setting [1]), 1.45 µM; in the assay on PRKAG1, 1.48 µM.

With `CC(C)=Cc1cccc2c1/C(=N/Nc1ccc(S(N)(=O)=O)cc1)C(=O)N2` [GW396574X], the potency estimated from few doses in the assay with CDK16 (compound concentrations: 100 nM and 1000 nM (sheet 'Samples'), CATDS: 0.172165115049177) was 0.778 µM; in the assay on CDK2 (compound concentrations: 100 nM and 1000 nM (sheet 'Samples'), CATDS: 0.26435202316191703) it was 0.366 µM; in the assay on NUAK1 (compound concentrations: 100 nM and 1000 nM (sheet 'Samples'), CATDS: 0.20890182477098199) it was 0.539 µM; in the assay with NUAK2, 1.08 µM; in the assay on STK3, 1.47 µM; in the assay on STK4 it was 1.33 µM.

Regarding `Cn1cc(C2=C(c3cccc4ccccc34)C(=O)NC2=O)c2ccccc21` [RO0317253-000], the potency estimated from few doses is 2.18 µM in the assay with CDC42 (compound concentrations: 100 nM and 1000 nM (sheet 'Samples'), CATDS: 0.310592027425942); 1.89 µM in the assay on MDN1; 1.62 µM in the assay on RIOK2.

For `CCN1CCC(CC(=O)Nc2n[nH]c3nc(-c4cccs4)c(Br)cc23)CC1.O=C(O)[C@H](O)[C@@H](O)C(=O)O` [SB-739245-AC], the potency estimated from few doses in the assay with CDK16 (compound concentrations: 100 nM and 1000 nM (sheet 'Samples'), CATDS: 0.32554244195376097) is 0.802 µM; in the assay with CDK17 (compound concentrations: 100 nM and 1000 nM (sheet 'Samples'), CATDS: 0.31469055739513202), 0.861 µM; with GSK3A (compound concentrations: 100 nM and 1000 nM (sheet 'Samples'), CATDS: 0.36357302595777402), 0.647 µM.

For `CS(=O)(=O)N1CCC(Nc2ncc(C(=O)c3c(F)cccc3F)c(N)n2)CC1` [RO4930481-000], the potency estimated from few doses is 1.35 µM in the assay with CDK16 (setting [1]); 1.47 µM with CDK17 (setting [1]); 1 µM with CDK2 (setting [1]); 1.75 µM in the assay with CDK6; 1.26 µM with ICK (setting [1]); 1.11 µM with NNT.

For the compound `CNc1nc(-c2ccc3c(N)n[nH]c3c2)cc(N2C[C@@H](C(=O)Nc3ccccc3)CC[C@H]2C)n1` [GSK2298859A], the potency estimated from few doses in the assay with CDC42 (setting [1]) was 2.14 µM; in the assay with DJA1, 0.88 µM; with PRKCQ, 1.8 µM.

On to `CC(=O)Nc1n[nH]c2ncc(-c3ccccc3)cc12` [SB-548492], for which the potency estimated from few doses in the assay on CDC42 (setting [1]) was 1.85 µM; in the assay on FLT3, 1.04 µM; in the assay on GSK3A (setting [1]), 0.748 µM; with LIMK2, 1.15 µM.
